Measurements reported in PubChem BioAssay (NCATS).
Inconclusive results are not listed. Active and inactive are the calls of the source. Calls come from the whole dose curve; as a rule, active = well fitted curve in the direction sought with a large enough effect; inconclusive = small, poorly fitted or top-dose-only effect, or another doubt; inactive = no such curve, though single readings can be large; an effect the other way counts as inactive or inconclusive.

How the values were obtained:
C33A = assay: Primary qHTS to identify gynecologic anti-cancer compounds using libraries of approved drugs and bioactive compounds (AID 1345084); details: Gynecologic cancer cell panel viability, ATPlite luminescence, 48 h; series mostly up to 57.5 µM; note: nearly all actives have a fitted effect of over 55% in size; note: potency is the fitted concentration of half-maximal effect
How it was run: (§1)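 Cell viability after 48 h drug treatment, ATPlite luminescence readout; five doses.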

CAOV3 = assay: as above; details: Gynecologic cancer cell panel viability, ATPlite luminescence, 48 h; series mostly up to 57.5 µM
How it was run: as §1

CASKI = assay: as above; details: Gynecologic cancer cell panel viability, ATPlite luminescence, 48 h; series mostly up to 57.5 µM
How it was run: as §1

Es-2 = assay: as above; details: Gynecologic cancer cell panel viability, ATPlite luminescence, 48 h; series mostly up to 57.5 µM
How it was run: as §1

HeLa = assay: as above; details: Gynecologic cancer cell panel viability, ATPlite luminescence, 48 h; series mostly up to 57.5 µM
How it was run: as §1

Hek293T [1] = assay: as above; details: Gynecologic cancer cell panel viability, ATPlite luminescence, 48 h, control line for the selectivity index; series mostly up to 57.5 µM
How it was run: as §1

HaCat [2] = assay: Cytotoxic Profiling of Annotated Libraries Using Quantitative High-Throughput Screening (AID 1296008); details: Five cell lines viability, CellTiter-Glo ATP luminescence, 48-72 h; max response: active compounds read low; note: nearly all actives have a fitted effect of over 60% in size
How it was run: (§2)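 Compounds were pin-transferred onto cells and incubated 48 or 72 hr at 37 degree Celsius, 95% humidity. CellTiter-Glo was added, plates sat 10 min at room temperature, then ATP-coupled luminescence was imaged as the viability read-out.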

HACAT [3] = assay: qHTS assay to identify novel small-molecules to repurpose for Merkel cell carcinoma treatment (AID 1296009); details: MCC and control cell lines, CellTiter-Glo viability, 72 h; at 44.8 µM (top of the series) unless noted; note: nearly all actives have a fitted effect of over 60% in size; note: potency is the fitted concentration of half-maximal effect
How it was run: (§3)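 Luminescence from CellTiter-Glo, read 10 min after addition at room temperature, reported viability following a 72 hr, 37 degree celsius treatment with NPC or MIPE compounds in titration; values normalized to plate controls.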

MCC-13 = assay: as above; details: MCC and control cell lines, CellTiter-Glo viability, 72 h; series mostly up to 46 µM
How it was run: as §3

MCC-26 = assay: as above; details: MCC and control cell lines, CellTiter-Glo viability, 72 h; series mostly up to 46 µM
How it was run: as §3

MKL-2 = assay: as above; details: MCC and control cell lines, CellTiter-Glo viability, 72 h; series mostly up to 46 µM
How it was run: as §3

UISO = assay: as above; details: MCC and control cell lines, CellTiter-Glo viability, 72 h; series mostly up to 46 µM
How it was run: as §3

WaGa = assay: as above; details: MCC and control cell lines, CellTiter-Glo viability, 72 h; series mostly up to 46 µM
How it was run: as §3

MKL-1 = assay: as above; details: MCC and control cell lines, CellTiter-Glo viability, 72 h; series mostly up to 46 µM
How it was run: as §3

NIH3T3 [4] = assay: as above; details: MCC and control cell lines, CellTiter-Glo viability, 72 h; at 44.8 µM (top of the series) unless noted
How it was run: as §3

HEK293 = assay: Cytotoxic Profiling of Annotated Libraries Using Quantitative High-Throughput Screening (AID 1296008); details: Five cell lines viability, CellTiter-Glo ATP luminescence, 48-72 h; max response: active compounds read low; note: nearly all actives have a fitted effect of over 60% in size
How it was run: as §2

KB-3-1 = assay: as above; details: Five cell lines viability, CellTiter-Glo ATP luminescence, 48-72 h; max response: active compounds read low
How it was run: as §2

HEK293T [5] = assay: qHTS assay to identify novel small-molecules to repurpose for Merkel cell carcinoma treatment (AID 1296009); details: MCC and control cell lines, CellTiter-Glo viability, 72 h; at 44.8 µM (top of the series) unless noted; note: nearly all actives have a fitted effect of over 60% in size; note: potency is the fitted concentration of half-maximal effect
How it was run: as §3

NIH3T3 [6] = assay: Cytotoxic Profiling of Annotated Libraries Using Quantitative High-Throughput Screening (AID 1296008); details: Five cell lines viability, CellTiter-Glo ATP luminescence, 48-72 h; max response: active compounds read low; note: nearly all actives have a fitted effect of over 60% in size
How it was run: as §2
% is set by controls: 0 for no effect and ±100 for the full control effect.

CC[N+](C)(C)c1cccc(O)c1
inactive: Potency (C33A) | Potency (CAOV3) | Potency (CASKI) | Potency (Es-2) | Potency (HeLa) | Potency (Hek293T [1])

COc1cc2c(cc1OC)-c1cc(=Nc3c(C)cc(C)cc3C)n(C)c(=O)n1CC2
inactive: outcome (HaCat [2]) | outcome (HACAT [3]) | Potency (CAOV3) | Potency (Hek293T [1])

C#CCN(C)CCCOc1ccc(Cl)cc1Cl
inactive: Potency (MCC-13) | Potency (MCC-26) | Potency (MKL-2) | Potency (UISO) | Potency (WaGa) | Potency (C33A) | Potency (CAOV3) | Potency (CASKI) | Potency (Es-2) | Potency (HeLa) | Potency (Hek293T [1])

CN(C)CCN(Cc1cccs1)c1ccccn1
inactive: outcome (HACAT [3]) | Potency (MCC-13) | Potency (MCC-26) | Potency (MKL-1) | Potency (MKL-2) | Potency (UISO) | Potency (WaGa) | Potency (C33A) | Potency (CAOV3) | Potency (CASKI) | Potency (Es-2) | Potency (HeLa) | Potency (Hek293T [1])

COc1ccc([C@@H]2Sc3ccccc3N(CCN(C)C)C(=O)[C@@H]2OC(C)=O)cc1
inactive: Potency (C33A) | Potency (CASKI) | Potency (Es-2) | Potency (HeLa) | Potency (Hek293T [1])

COCC(=O)O[C@]1(CCN(C)CCCc2nc3ccccc3[nH]2)CCc2cc(F)ccc2[C@@H]1C(C)C
inactive: Potency (Es-2) | Potency (HeLa) | Potency (Hek293T [1])

CC1=NS(=O)(=O)c2cc(Cl)ccc2N1
inactive: outcome (HACAT [3]) | Potency (MCC-13) | Potency (MCC-26) | Potency (MKL-1) | Potency (MKL-2) | outcome (NIH3T3 [4]) | Potency (UISO) | Potency (WaGa) | Potency (C33A) | Potency (CAOV3) | Potency (CASKI) | Potency (Es-2) | Potency (HeLa) | Potency (Hek293T [1])

NS(=O)(=O)c1cc2c(cc1Cl)NC(C1CC3C=CC1C3)NS2(=O)=O (centres undefined)
inactive: outcome (HEK293) | max response (KB-3-1) -20.4% | outcome (HEK293T [5]) | Potency (MCC-13) | Potency (MCC-26) | Potency (MKL-1) | Potency (MKL-2) | Potency (UISO) | Potency (WaGa) | Potency (C33A) | Potency (CAOV3) | Potency (CASKI) | Potency (Es-2) | Potency (HeLa) | Potency (Hek293T [1])

CSc1ccc(C(=O)c2[nH]c(=O)[nH]c2C)cc1
inactive: outcome (HACAT [3]) | Potency (MCC-13) | Potency (MCC-26) | Potency (MKL-1) | Potency (MKL-2) | outcome (NIH3T3 [4]) | Potency (UISO) | Potency (WaGa) | Potency (C33A) | Potency (CAOV3) | Potency (CASKI) | Potency (Es-2) | Potency (Hek293T [1])
active: Potency (HeLa) 2 µM

C[N+](C)(C)CCCCCCCCCC[N+](C)(C)C
inactive: Potency (C33A) | Potency (CASKI) | Potency (Es-2) | Potency (HeLa) | Potency (Hek293T [1])

CNCCCN1c2ccccc2CCc2ccccc21
inactive: outcome (HaCat [2]) | outcome (HACAT [3]) | Potency (MCC-13) | Potency (MCC-26) | Potency (C33A) | Potency (Es-2) | Potency (HeLa) | Potency (Hek293T [1])

COCCOC(=O)C1=C(C)NC(C)=C(C(=O)OC(C)C)C1c1cccc([N+](=O)[O-])c1 (centres undefined)
active: Potency (WaGa) 26.6 µM
inactive: outcome (HaCat [2]) | max response (NIH3T3 [6]) -6.33% | outcome (HACAT [3]) | Potency (MCC-13) | Potency (MCC-26) | Potency (C33A) | Potency (CAOV3) | Potency (CASKI) | Potency (Es-2) | Potency (HeLa) | Potency (Hek293T [1])

CCc1cccc(N(C)C(N)=Nc2cccc3ccccc23)c1
inactive: max response (HaCat [2]) -4.04% | max response (KB-3-1) -7.55% | max response (NIH3T3 [6]) -9.35% | Potency (MCC-26) | Potency (MKL-1) | Potency (UISO) | Potency (C33A) | Potency (CAOV3) | Potency (CASKI) | Potency (Es-2) | Potency (HeLa) | Potency (Hek293T [1])

CCOC(=O)C1=C(C)NC(C)=C(C(=O)OC)C1c1cccc(Cl)c1Cl (centres undefined)
inactive: outcome (HaCat [2]) | max response (KB-3-1) -8.74% | outcome (HACAT [3]) | Potency (MCC-13) | Potency (MCC-26) | Potency (MKL-2) | Potency (UISO) | Potency (C33A) | Potency (CAOV3) | Potency (CASKI) | Potency (Es-2) | Potency (Hek293T [1])

CCNC(=O)N1CCN(CCCC(c2ccc(F)cc2)c2ccc(F)cc2)CC1
inactive: outcome (HaCat [2]) | max response (NIH3T3 [6]) -3.38% | outcome (HACAT [3]) | Potency (MCC-13) | Potency (MCC-26) | Potency (C33A) | Potency (CAOV3) | Potency (CASKI) | Potency (Es-2) | Potency (HeLa)
